# In the supplement of paper PMC10849652:
# Of roughly 7,900 targets only a part is listed; those with a hit were picked by preference. About 0.6% of all pairs of compound and target were hits. Unmarked numbers belong to inactive results.
# Tests used:
# Experiment in all cases: log2 fold change, soluble protein after heating vs DMSO (PISA); higher = thermal stabilisation; K562 cells, 10 uM, 30 min; active = over 0.2 and 3.5 SD of the protein, either way, in both replicates (recomputed)
# [1] = compound: CC1=C(C=C(C=C1)NC(=O)C2=CC(=CC=C2)C(C)(C)C#N)NC3=CC4=C(C=C3)N=CN(C4=O)C
# Procedure, shortened: (§1)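 K562 cells at 2×10^6 cells/mL were given 10 μM compound for 30 min. Aliquots then went through 3 min of heating across 48°C-58°C, were pooled, and were extracted in PBS with 0.5% NP-40 at 4°C, and the supernatant after 21,000xg for 90 min was quantified by TMTpro 16plex LC-MS/MS with channel sums equalised. Thermal stability relative to control samples, from duplicates, is given as log2 fold change.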
# [2] = compound: CC1=C(C=C(C=C1)NC(=O)C2=CC(=CC=C2)N(C)C)NC(=O)C3=CC=C(C=C3)O
# Procedure, shortened: as §1
# [3] = compound: CC1=CC=C(C=C1)SC2=C3C=C(SC3=CN=C2)C(=O)N
# Procedure, shortened: as §1
# [4] = compound: CC1=NC(=CC=C1)C2=C(N=C(N2)C(C)(C)C)C3=CC4=NC=CN=C4C=C3
# Procedure, shortened: as §1
# [5] = compound: CCCCN(Cc1ccc(C(=O)NO)cc1)C(=O)Nc1ccccc1 [Nexturastat A]
# Procedure, shortened: as §1
# [6] = compound: CCCS(=O)(=O)Nc1ccc(F)c(C(=O)c2c[nH]c3ncc(-c4ccc(Cl)cc4)cc23)c1F [vemurafenib]
# Procedure, shortened: as §1
# [7] = compound: CCCS(=O)(=O)Nc1ccc(F)c(C(=O)c2c[nH]c3ncc(Cl)cc23)c1F
# Procedure, shortened: as §1
# [8] = compound: CCCc1cc(C)[nH]c(=O)c1CNC(=O)c1cc(-c2ccnc(N3CCN(C)CC3)c2)cc2c1cnn2C(C)C
# Procedure, shortened: as §1
# [9] = compound: CCN(CC)Cc1ccc2cc(COC(=O)Nc3ccc(C(=O)NO)cc3)ccc2c1 [givinostat]
# Procedure, shortened: as §1
# [10] = compound: CCN(CCCOc1ccc2c(Nc3cc(CC(=O)Nc4cccc(F)c4)[nH]n3)ncnc2c1)CCOP(=O)(O)O [barasertib]
# Procedure, shortened: as §1
# Sequence of UniProt Q8IVT5 (Q8IVT5 whole entry, looked up): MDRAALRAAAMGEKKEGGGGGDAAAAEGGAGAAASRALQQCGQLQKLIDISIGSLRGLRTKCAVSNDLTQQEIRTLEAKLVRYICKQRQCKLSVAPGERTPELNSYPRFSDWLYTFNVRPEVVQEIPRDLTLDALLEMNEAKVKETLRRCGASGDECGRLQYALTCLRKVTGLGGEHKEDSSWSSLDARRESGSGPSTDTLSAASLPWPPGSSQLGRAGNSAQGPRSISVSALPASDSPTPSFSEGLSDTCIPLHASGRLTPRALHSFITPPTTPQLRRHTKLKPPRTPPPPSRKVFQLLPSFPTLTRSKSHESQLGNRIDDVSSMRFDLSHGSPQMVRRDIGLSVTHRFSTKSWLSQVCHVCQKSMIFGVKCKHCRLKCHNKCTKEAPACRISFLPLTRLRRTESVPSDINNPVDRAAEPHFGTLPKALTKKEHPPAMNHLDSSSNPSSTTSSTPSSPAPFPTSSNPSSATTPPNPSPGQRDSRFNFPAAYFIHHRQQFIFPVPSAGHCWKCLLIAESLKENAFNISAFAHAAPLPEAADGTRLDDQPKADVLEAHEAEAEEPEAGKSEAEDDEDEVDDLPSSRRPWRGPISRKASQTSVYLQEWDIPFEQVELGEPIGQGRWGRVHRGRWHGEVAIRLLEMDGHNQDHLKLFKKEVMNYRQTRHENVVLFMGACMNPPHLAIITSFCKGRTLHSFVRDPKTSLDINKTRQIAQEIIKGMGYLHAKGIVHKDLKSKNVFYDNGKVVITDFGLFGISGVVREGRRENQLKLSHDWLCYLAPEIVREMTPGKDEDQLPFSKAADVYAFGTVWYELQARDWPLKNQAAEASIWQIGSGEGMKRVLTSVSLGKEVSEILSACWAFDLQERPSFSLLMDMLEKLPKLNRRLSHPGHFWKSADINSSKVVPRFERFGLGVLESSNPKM
# Sequence of UniProt P27448 (P27448 whole entry, looked up): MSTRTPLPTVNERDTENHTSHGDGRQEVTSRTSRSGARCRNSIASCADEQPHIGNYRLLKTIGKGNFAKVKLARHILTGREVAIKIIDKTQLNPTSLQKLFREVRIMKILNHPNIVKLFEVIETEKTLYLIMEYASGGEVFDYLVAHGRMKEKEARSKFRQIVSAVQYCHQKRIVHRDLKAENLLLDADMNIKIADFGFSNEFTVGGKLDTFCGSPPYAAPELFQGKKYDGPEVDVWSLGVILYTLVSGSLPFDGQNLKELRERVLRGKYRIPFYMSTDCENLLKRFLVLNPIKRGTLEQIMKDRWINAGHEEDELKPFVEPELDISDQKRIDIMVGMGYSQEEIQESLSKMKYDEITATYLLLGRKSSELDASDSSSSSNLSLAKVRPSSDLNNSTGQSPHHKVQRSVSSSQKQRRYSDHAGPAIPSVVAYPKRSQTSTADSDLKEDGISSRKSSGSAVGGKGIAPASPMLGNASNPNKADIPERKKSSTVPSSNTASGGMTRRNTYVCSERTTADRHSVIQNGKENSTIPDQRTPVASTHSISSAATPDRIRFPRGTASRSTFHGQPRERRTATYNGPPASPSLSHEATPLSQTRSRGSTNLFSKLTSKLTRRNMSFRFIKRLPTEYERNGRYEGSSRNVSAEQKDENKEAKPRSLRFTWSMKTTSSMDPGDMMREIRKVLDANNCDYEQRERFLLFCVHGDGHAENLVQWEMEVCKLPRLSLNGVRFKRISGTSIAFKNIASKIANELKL
# Sequence of UniProt Q96G25 (Q96G25 whole entry, looked up): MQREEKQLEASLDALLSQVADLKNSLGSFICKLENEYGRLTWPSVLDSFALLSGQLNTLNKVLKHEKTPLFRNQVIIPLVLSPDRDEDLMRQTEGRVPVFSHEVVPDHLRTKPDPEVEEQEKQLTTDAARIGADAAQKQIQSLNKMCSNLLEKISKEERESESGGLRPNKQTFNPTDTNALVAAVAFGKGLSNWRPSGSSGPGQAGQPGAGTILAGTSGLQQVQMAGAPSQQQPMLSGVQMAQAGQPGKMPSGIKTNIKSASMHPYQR
# Sequence of UniProt Q86X29 (Q86X29 whole entry, looked up): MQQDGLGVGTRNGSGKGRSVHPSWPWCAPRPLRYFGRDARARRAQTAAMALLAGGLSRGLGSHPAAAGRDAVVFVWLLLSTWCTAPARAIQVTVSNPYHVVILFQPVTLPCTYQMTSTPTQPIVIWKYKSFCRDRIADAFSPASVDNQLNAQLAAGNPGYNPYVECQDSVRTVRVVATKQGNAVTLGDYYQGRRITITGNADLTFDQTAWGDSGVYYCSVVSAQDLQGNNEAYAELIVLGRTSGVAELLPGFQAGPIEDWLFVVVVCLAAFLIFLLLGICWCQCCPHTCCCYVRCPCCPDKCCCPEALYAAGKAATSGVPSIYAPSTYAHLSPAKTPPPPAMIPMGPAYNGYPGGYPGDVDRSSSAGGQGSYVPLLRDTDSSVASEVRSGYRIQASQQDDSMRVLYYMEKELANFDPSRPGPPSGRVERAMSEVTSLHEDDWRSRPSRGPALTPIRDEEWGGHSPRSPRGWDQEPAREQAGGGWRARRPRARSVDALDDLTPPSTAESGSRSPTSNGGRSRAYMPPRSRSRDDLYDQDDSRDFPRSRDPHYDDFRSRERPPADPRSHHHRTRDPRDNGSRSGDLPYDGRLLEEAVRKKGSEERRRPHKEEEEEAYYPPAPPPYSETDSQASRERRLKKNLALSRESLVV
# Sequence of UniProt Q9BPX6 (Q9BPX6 whole entry, looked up): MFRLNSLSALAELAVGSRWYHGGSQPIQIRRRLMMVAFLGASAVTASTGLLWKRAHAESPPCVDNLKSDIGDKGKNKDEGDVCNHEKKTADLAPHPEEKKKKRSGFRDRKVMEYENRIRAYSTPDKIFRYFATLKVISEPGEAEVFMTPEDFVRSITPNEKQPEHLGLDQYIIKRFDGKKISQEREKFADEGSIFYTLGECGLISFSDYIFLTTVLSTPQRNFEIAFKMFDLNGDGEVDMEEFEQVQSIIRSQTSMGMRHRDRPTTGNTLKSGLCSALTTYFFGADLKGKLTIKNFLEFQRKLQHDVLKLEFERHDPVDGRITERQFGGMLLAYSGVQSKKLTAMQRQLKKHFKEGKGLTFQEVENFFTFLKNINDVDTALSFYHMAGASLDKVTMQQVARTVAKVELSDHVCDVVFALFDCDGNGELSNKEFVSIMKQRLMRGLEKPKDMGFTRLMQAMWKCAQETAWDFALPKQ
# Sequence of UniProt Q92604 (Q92604 whole entry, looked up): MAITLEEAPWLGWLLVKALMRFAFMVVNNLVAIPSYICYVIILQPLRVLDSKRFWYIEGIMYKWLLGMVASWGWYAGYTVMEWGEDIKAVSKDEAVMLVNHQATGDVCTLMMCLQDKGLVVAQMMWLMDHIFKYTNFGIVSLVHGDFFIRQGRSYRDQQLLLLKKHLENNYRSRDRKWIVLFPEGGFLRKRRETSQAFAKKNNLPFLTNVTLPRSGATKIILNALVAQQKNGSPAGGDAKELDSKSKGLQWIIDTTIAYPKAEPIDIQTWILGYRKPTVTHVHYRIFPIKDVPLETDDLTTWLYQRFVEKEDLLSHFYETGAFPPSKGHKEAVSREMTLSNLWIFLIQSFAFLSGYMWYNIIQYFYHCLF
# Sequence of UniProt O95372 (O95372 whole entry, looked up): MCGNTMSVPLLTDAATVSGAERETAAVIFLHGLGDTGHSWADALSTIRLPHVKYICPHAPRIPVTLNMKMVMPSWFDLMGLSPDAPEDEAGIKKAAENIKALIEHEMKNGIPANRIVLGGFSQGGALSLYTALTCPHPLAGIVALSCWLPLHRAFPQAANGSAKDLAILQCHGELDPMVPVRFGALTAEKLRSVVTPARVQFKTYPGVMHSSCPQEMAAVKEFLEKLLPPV
# Sequence of UniProt Q8IWA4 (Q8IWA4 whole entry, looked up): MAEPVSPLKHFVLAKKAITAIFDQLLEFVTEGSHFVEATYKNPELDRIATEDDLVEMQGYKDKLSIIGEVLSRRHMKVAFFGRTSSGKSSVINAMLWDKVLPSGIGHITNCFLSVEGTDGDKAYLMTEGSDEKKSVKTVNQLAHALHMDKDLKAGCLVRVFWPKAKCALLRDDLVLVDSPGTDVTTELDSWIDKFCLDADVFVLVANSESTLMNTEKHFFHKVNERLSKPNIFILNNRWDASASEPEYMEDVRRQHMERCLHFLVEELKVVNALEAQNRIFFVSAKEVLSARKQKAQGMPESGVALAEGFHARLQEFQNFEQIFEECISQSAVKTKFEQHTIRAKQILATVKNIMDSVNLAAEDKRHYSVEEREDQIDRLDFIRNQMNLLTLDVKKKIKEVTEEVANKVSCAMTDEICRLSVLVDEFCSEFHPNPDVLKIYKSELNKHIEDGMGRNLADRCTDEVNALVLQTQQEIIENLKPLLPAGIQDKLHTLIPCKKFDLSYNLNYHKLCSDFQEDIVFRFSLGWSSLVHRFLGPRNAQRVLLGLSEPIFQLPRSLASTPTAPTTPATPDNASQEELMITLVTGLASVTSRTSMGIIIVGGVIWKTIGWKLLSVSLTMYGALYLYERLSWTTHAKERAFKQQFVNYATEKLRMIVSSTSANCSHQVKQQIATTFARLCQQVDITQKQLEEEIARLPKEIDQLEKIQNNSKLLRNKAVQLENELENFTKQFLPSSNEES
# Sequence of UniProt P53778 (P53778 whole entry, looked up): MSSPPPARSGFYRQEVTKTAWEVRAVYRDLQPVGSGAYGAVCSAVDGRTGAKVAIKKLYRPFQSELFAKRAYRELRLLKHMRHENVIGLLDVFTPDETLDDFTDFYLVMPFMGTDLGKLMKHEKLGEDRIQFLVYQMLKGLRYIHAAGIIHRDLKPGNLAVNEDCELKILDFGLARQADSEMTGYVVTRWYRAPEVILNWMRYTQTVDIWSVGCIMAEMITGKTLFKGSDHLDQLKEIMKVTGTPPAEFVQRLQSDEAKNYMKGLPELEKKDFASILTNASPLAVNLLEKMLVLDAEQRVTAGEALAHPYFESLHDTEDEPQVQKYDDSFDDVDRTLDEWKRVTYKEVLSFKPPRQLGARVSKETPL
# Sequence of UniProt Q13257 (Q13257 whole entry, looked up): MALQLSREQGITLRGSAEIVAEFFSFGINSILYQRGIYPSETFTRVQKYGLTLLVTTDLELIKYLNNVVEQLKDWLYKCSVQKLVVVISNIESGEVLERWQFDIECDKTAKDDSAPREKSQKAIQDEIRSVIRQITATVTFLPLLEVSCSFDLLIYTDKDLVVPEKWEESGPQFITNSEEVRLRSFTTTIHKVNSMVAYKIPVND
Target,log2 fold change [1],log2 fold change [2],log2 fold change [3],log2 fold change [4],log2 fold change [5],log2 fold change [6],log2 fold change [7],log2 fold change [8],log2 fold change [9],log2 fold change [10]
LONP2 (UniProt Q86WA8),0.173,-0.119,0.08,0.009,-0.083,0.128,-0.137,0.013,-0.05,-0.056
MAP4K5 (UniProt Q9Y4K4),0.01,0.082,0.025,-0.012,-0.042,-0.025,-0.008,-0.047,-0.024,0.1
KHDC4 (UniProt Q7Z7F0),-0.008,-0.055,0.026,0.071,0.068,0.113,0.017,0.038,0.048,0.049
KPNA6 (UniProt O60684),-0.06,-0.02,-0.014,-0.063,0.156,-0.09,0.078,0.068,0.018,0.047
KIAA1324L (UniProt A8MWY0),-0.065,-0.022,0.028,0.002,0.045,0.002,-0.048,0.05,0.032,0.002
LUC7L (UniProt Q9NQ29),0.028,0.003,-0.022,-0.021,0.054,-0.007,-0.004,0.027,-0.034,-0.01
MED8 isoform 2 (UniProt Q96G25),-0.085,0.038,-0.03,0.089,0.045,0.36 (active),-0.027,0.081,-0.038,-0.059
LARP1 (UniProt Q6PKG0),0.01,0.032,-0.035,0.029,0.142,-0.033,-0.03,0.046,0.012,-0.006
MAD2L1 (UniProt Q13257),0.019,-0.035,-0.003,0.031,-0.103,0.028,0.031,-0.129,0.02,0.018
MAGOHB (UniProt Q96A72),-0.002,-0.062,0.008,0.067,-0.026,0.037,0.04,-0.069,0.003,0.007
INTS7 (UniProt Q9NVH2),0.134,-0.007,0.088,0.091,-0.001,0.039,0.018,0.027,0.242,0.022
KSR1 (UniProt Q8IVT5),0.231,-0.007,0.112,-0.028,0.001,0.046,0.218,-0.132,0.106,0.013
MAP3K20 (UniProt Q9NYL2),-0.448 (active),-0.098,-0.014,0.03,0.062,-0.254,-0.163,0.022,-0.089,-0.02
MFN1 (UniProt Q8IWA4),-0.007,0.035,0.039,-0.04,-0.032,-0.061,-0.021,-0.19,0.053,0.016
LYPLA2 (UniProt O95372),0.043,-0.131,0.082,-0.056,-0.071,0.132,0.038,-0.001,-0.055,-0.099
LSR (UniProt Q86X29),-0.051,0.016,-0.05,-0.05,-0.074,-0.028,-0.061,-0.019,-0.046,-0.016
MAPK12 (UniProt P53778),-0.043,0.017,-0.022,0.09,-0.112,0.019,0.104,0.016,-0.058,-0.031

Target,log2 fold change [1],log2 fold change [2],log2 fold change [3],log2 fold change [4],log2 fold change [5],log2 fold change [6],log2 fold change [7],log2 fold change [8],log2 fold change [9],log2 fold change [10]
MAPKAPK5 (UniProt Q8IW41),0.004,-0.02,-0.015,0.013,0.003,0.028,0.11,0.038,0.225,-0.03
LARP4B (UniProt Q92615),0.055,0.032,0.016,0.001,0.127,0.016,0.022,0.05,0.061,-0.025
LMNB1 (UniProt P20700),-0.019,0.027,-0.046,-0.012,-0.045,0.1,0.065,-0.029,0.002,0.021
LUC7L2 (UniProt Q9Y383),0.016,-0.011,0.006,0.089,-0.036,0.012,0.047,0.015,-0.01,0
MARCKSL1 (UniProt P49006),0.039,0.011,-0.111,0.032,-0.127,0.005,-0.125,0.005,0.041,0.034
INPP1 (UniProt P49441),0.039,0.016,0.054,0.052,0.061,0.031,-0.071,0.079,-0.032,-0.03
KIF13A (UniProt Q9H1H9),-0.005,0.021,-0.005,-0.004,0.018,-0.045,0.04,-0.005,-0.021,-0.009
MCU (UniProt Q8NE86),0,0.051,0.094,0.002,0.002,0.026,0.022,-0.075,0.013,0.014
LPIN1 isoform 7 (UniProt Q14693),-0.022,0.018,-0.022,-0.026,-0.023,-0.004,0.015,0.029,0.012,0.023
LPGAT1 (UniProt Q92604),-0.077,0,0.034,0.077,0.036,0.018,0.086,-0.033,0.064,0.068
LEO1 (UniProt Q8WVC0),-0.086,-0.113,0,-0.075,0.109,-0.025,0.033,0.029,0.118,0.032
MICU1 isoform 3 (UniProt Q9BPX6),-0.002,0.052,-0.003,-0.028,0.117,-0.049,0.042,-0.001,0,0.012
LRPPRC (UniProt P42704),0.264,-0.054,0.222,0.336,0.282,0.227,0.264,-0.005,0.417,0.369
MARK3 (UniProt P27448),-0.017,0.02,0.067,-0.029,0.074,0,0.004,0.077,0.038,0.023
MAP1LC3B2 (UniProt A6NCE7),0.021,-0.034,-0.029,0.04,-0.028,0.088,0.01,0.041,0.038,0
LUZP1 (UniProt Q86V48),-0.128,0.136,-0.005,-0.182,0.184,0.05,-0.091,-0.029,0.031,-0.062
LYN isoform 2 (UniProt P07948),0.056,,-0.079,-0.079,0.376,0.095,-0.296,,-0.168,
